Activity calls are given as the source filed them.

Assay [1] relates to Plasmodium falciparum Sir2 (PF13_0152, Sir2A). Briefly: Plasmodium falciparum Sir2A binding compounds – biochemical, small-molecule microarray, 635 nm fluorescence, primary screen (AID 1098).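 Note: score merges spot fluorescence intensity with its signal-to-noise ratio.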 The note with it: fluorescence 635 nm, higher = more signal.
The nature of assay [2]: probe aDKK1 binding to arrayed compounds – biochemical, biotinylated probe, 635/667 nm fluorescence, primary screen (AID 1099).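 Note: score merges 667nm spot fluorescence with signal to noise across triplicate slides.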 To be noted: small-molecule microarray, higher = more signal.
Assay [3] in a line: probe aCHRDL2 binding to arrayed compounds – biochemical, biotinylated probe, 635/667 nm fluorescence, primary screen (AID 1100). The note with it: small-molecule microarray, higher = more signal.
A short description of assay [4]: change in splice reporter luminescence, either direction, cell-based, HEK293, spliceosome inhibition project, primary screen (AID 1101).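 Note: HEK293 cells carrying a splicing-competent luciferase reporter gene; test concentration not given here.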 To be noted: HEK293 splicing luciferase reporter, 24 h, higher = more signal, called active from +8 up or from −8 down. For orientation: A reporter such as luciferase makes a cellular process visible.
In assay [5] the target is Fibroblast growth factor 10 (Homo sapiens) (UniProt O15520). Briefly: compounds binding fibroblast growth factor 10 – biochemical, small-molecule microarray, 635 nm fluorescence, primary screen (AID 1102). The note with it: FGF10 binding, fluorescence 635 nm, higher = more signal.
Fibroblast growth factor 10 (Homo sapiens), sequence (O15520 whole entry, looked up): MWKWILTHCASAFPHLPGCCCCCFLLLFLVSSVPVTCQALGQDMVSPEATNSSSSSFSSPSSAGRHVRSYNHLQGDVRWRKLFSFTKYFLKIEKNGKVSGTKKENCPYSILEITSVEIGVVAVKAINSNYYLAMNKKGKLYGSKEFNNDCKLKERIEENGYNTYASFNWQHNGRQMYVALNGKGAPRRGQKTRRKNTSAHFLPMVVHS
The test system of assay [6] is glycogen synthase kinase-3 (GSK3A per assay name; protocol says GSK3B). Briefly: compounds binding glycogen synthase kinase-3 – biochemical, small-molecule microarray, 635 nm fluorescence, GSK3A, primary screen (AID 1103). Note: the record names both GSK3A and GSK3B. The note with it: fluorescence 635 nm, higher = more signal.
Assay [7] addresses Epidermal growth factor receptor (Homo sapiens) (UniProt P00533). Kind of assay: compounds binding epidermal growth factor receptor – biochemical, small-molecule microarray, 635 nm fluorescence, primary screen (AID 1104).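 Note: score merges 667 nm emission intensity with spot signal to noise over triplicate slides.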 To be noted: EGFR binding, higher = more signal.
In assay [8] the target is Follistatin-related protein 3 (Homo sapiens) (UniProt O95633). Kind of assay: compounds binding follistatin-related protein 3 – biochemical, small-molecule microarray, 635 nm fluorescence, primary screen (AID 1105).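 Note: score merges emission near 667 nm and signal to noise per printed spot across three slides.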 The note with it: FSTL3 binding, higher = more signal.
Follistatin-related protein 3 (Homo sapiens), sequence (O95633 whole entry, looked up): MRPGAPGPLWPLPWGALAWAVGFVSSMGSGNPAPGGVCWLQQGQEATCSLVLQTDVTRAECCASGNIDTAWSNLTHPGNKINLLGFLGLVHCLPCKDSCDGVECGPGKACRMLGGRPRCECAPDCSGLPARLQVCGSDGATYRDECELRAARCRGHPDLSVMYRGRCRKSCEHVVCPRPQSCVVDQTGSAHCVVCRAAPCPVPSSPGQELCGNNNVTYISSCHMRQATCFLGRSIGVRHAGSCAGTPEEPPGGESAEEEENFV
Assay [9] concerns the target Dickkopf-related protein 1 (Homo sapiens) (UniProt O94907). Briefly: small molecules binding DKK1 protein – biochemical, small-molecule microarray, 635 nm fluorescence scan, primary screen (AID 1106).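 Note: score merges emission near 667 nm with signal to noise over three replicate slides.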 To be noted: higher = more signal.
Assay [10] concerns Inhibin beta A chain (activin A). Briefly: small molecules binding activin A – biochemical, small-molecule microarray, 635 nm fluorescence scan, primary screen (AID 1107).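 Note: mouse activin A protein probed at 4.33 µg/mL on printed slides; score merges bound-protein fluorescence near 667 nm with spot signal-to-noise.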 The note with it: INHBA, higher = more signal.
Assay [11] has as its system Human papillomavirus type 1a protein E7 (residues 44-93). Kind of assay: small molecules binding HPV E7 44-93 – biochemical, small-molecule microarray, residues 44-93, 635 nm fluorescence, primary screen (AID 1108).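 Note: E7 fragment applied at 1 µg/mL in TBST for 1 h at 4 C; score combines spot fluorescence with its signal to noise ratio.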 The note with it: fluorescence 635 nm, higher = more signal.
Assay [12] in a line: hepatitis C replication reporter changes, two-sided – Huh7 cells, luciferase reporter, HCV replication inhibitor project, primary screen (AID 1109).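 Note: huh7 hepatoma cells harbouring a luciferase neomycin HCV replicon reporter; luciferase luminescence as measure of HCV replicon replication; test concentration not given here.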 The note with it: Huh7 HCV replicon luciferase reporter, 48 h; higher = more signal.
The target in assay [13] is Left-right determination factor 2 (Homo sapiens) (UniProt O00292). Kind of assay: small molecules binding LEFTY2 protein – biochemical, small-molecule microarray, 635 nm fluorescence scan, primary screen (AID 1110). To be noted: higher = more signal.
Left-right determination factor 2 (Homo sapiens), sequence (O00292 whole entry, looked up): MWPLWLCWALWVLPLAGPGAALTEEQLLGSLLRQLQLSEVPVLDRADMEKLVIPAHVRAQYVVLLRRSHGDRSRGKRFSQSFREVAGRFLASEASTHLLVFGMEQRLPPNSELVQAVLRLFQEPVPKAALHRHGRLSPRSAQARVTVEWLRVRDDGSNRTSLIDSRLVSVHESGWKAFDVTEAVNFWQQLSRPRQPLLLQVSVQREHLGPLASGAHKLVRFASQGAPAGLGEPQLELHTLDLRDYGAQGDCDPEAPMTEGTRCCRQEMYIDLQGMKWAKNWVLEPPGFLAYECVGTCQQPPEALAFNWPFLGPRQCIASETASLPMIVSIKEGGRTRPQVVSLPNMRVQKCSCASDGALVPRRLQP
In assay [14] the target is Calmodulin-1 (Homo sapiens) (UniProt P0DP23). Briefly: small molecules binding calmodulin-1 with EGTA – biochemical, small-molecule microarray, Cy5-labelled CALM1, profiling panel (AID 1111).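 Note: labelled calmodulin applied in Tris saline Tween buffer holding calcium plus EGTA and DTT.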 The note with it: Cy5-CALM1 binding fluorescence, higher = more signal.
For assay [15] the target is unchanged. Kind of assay: small molecules binding Ca-loaded calmodulin-1 – biochemical, small-molecule microarray, Cy5-labelled CALM1, plus calcium, artefact control for SMM control-protein annotation, profiling panel (AID 1112).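 Note: score merges spot fluorescence with signal to noise from triplicate slides.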 To be noted: Cy5-CALM1 binding fluorescence, higher = more signal.
The nature of assay [16]: probe aWnt5a binding to arrayed compounds – biochemical, biotinylated probe, 635/667 nm fluorescence, primary screen (AID 1113).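 Note: score merges 667 nm fluorescence intensity with signal-to-noise per printed feature.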 The note with it: small-molecule microarray, higher = more signal.
Assay [17] in a line: probe aShh binding to arrayed compounds – biochemical, biotinylated probe, 635/667 nm fluorescence, primary screen (AID 1114).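 Note: probe is biotin-labelled aShh protein from a stem cell growth factor screen; measures binding of labelled protein to compounds printed on the slide; score merges feature fluorescence at 667 nm with signal-to-noise.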 To be noted: small-molecule microarray, higher = more signal.
A short description of assay [18]: probe aNog binding to arrayed compounds – biochemical, biotinylated probe, 635/667 nm fluorescence, primary screen (AID 1115).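 Note: probe is biotinylated aNog protein used at 0.15 µg/mL for 1 h at 4 C; z-score combines 667 nm fluorescence of each spot with its signal to noise.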 To be noted: small-molecule microarray, higher = more signal.
Assay [19] addresses Torsin-1A-interacting protein 1 (Homo sapiens) (UniProt Q5JTV8). Kind of assay: compound microarray binding of lysate hLAP1 – cell lysate, small-molecule microarray, COS7 lysate, 635/667 nm fluorescence, primary screen (AID 1116). To be noted: 635 nm fluorescence, higher = more signal.
Assay [20] deals with Alpha-bungarotoxin (Bungarus multicinctus) (UniProt P60615). Kind of assay: compounds binding labelled alpha-BTX control protein – biochemical, small-molecule microarray, Alexa647 label, 635/667 nm fluorescence, artefact control for SMM control protein annotation, profiling panel (AID 1117). The note with it: alpha-BTX-A647 binding fluorescence, higher = more signal.
Alpha-bungarotoxin (Bungarus multicinctus), sequence (P60615 whole entry, looked up): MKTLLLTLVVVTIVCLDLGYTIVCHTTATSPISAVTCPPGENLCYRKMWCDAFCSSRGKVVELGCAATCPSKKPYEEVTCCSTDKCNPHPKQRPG

Dickkopf-related protein 1 (Homo sapiens), sequence (O94907 whole entry, looked up): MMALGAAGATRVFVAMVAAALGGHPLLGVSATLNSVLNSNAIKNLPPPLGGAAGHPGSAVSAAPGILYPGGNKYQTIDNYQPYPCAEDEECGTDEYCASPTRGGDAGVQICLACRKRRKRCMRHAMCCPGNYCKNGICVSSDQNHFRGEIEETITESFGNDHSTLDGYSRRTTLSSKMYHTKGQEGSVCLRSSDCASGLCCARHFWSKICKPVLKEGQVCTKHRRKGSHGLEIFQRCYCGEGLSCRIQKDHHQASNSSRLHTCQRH
Torsin-1A-interacting protein 1 (Homo sapiens), sequence (Q5JTV8 whole entry, looked up): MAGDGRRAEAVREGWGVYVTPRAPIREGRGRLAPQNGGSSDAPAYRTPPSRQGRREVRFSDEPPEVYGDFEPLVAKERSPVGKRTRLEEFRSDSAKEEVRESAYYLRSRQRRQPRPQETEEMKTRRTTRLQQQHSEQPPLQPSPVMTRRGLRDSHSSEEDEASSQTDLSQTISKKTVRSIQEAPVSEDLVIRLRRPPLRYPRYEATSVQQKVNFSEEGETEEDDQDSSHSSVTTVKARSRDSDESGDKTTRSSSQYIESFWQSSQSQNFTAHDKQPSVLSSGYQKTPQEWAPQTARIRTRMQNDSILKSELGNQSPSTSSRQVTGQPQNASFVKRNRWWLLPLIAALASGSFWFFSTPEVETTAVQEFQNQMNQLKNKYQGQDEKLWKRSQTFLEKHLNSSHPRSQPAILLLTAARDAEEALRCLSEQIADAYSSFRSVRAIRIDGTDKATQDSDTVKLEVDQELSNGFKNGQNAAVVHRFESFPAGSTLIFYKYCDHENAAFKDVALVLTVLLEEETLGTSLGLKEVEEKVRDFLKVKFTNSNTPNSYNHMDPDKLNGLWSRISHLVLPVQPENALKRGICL
Epidermal growth factor receptor (Homo sapiens), sequence (P00533 whole entry, looked up): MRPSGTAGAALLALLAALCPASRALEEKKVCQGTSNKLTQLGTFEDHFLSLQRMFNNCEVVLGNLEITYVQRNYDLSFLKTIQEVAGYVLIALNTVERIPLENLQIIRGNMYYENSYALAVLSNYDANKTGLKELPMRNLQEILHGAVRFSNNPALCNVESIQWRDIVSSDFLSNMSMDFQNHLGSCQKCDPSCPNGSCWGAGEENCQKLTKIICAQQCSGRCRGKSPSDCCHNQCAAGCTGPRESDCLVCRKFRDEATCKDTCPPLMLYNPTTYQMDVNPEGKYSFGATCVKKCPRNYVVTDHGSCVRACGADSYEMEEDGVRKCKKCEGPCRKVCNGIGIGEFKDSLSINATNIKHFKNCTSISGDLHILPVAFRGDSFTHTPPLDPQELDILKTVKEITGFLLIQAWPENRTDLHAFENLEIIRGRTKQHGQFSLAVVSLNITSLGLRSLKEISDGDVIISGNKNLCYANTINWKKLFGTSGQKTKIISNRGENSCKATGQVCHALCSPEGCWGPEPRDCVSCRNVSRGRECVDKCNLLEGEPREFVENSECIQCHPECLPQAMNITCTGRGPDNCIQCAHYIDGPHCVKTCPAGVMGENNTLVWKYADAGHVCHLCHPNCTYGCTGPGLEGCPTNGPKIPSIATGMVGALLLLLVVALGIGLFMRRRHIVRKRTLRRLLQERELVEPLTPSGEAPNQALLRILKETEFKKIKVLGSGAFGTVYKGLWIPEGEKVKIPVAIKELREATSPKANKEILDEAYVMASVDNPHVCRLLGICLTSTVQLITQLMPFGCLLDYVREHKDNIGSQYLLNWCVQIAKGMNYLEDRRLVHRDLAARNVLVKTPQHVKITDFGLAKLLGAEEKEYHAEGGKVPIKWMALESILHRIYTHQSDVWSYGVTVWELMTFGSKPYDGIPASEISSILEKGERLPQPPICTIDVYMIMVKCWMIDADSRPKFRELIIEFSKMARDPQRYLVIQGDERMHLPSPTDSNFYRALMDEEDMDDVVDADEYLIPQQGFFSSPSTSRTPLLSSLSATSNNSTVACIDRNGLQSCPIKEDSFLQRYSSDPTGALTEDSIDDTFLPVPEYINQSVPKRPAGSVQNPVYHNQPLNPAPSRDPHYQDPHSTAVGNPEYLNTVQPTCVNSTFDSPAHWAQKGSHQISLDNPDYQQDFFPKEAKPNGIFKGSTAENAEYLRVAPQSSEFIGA

Consider `[N-]=[N+]=NCc1ccccc1C[C@@]1(C(=O)N2CCCCC2)N=C(c2ccc(OCCCO)cc2)O[C@@H]1c1ccccc1CN=[N+]=[N-]`, for which the composite z-score in [1] is 0.649; in [2], 0.453; in assay [3] it was 1.07; in assay [5] it was 0.375; in assay [6] it was 0.962; in assay [7] it was -0.0197. The composite z-score in [8] is -0.0105; in assay [9], 0.287; in [10], 0.964; in [11], 0.905; in assay [13], -0.133; in assay [14] it was 2.02. Further, the composite z-score in assay [15] was 1.37; in assay [16] it was -0.101; in [17], -0.0626; in assay [18] it was 1.31; in assay [19] it was 1.01; in assay [20], 1.5. Also, the z-score in assay [4] is -0.4 (inactive); in assay [12], -2.73.

Turning to `C=C(COC)C(=O)CC[C@@H](OC(=O)c1cccnc1)c1ccccc1OCCO`, the composite z-score was 1.4 in assay [1]; 0.403 in assay [2]; 0.647 in [3]; 0.694 in assay [5]; -0.0625 in assay [6]; -0.333 in [7]. Further, the composite z-score was 0.529 in assay [8]; 0.18 in assay [9]; 1.51 in [10]; -1.05 in assay [11]; 0.078 in [13]; -1.08 in assay [14]. The composite z-score was -0.497 in assay [15]; -0.096 in [16]; -0.0553 in assay [17]; 0.412 in assay [18]; 0.519 in assay [19]; -0.387 in [20]. The z-score in assay [4] was 0.591 (inactive); in [12] it was -3.82.

In the case of `CCOC(=O)C1=CC[C@@H](c2ccccc2)N(S(=O)(=O)c2ccc(C)cc2)[C@H]1c1cccc(OC)c1`, the composite z-score in assay [1] stood at 0.389; in assay [2] it was 0.708; in [3], 0.244; in assay [5], 0.425; in assay [6], 0.897; in assay [7], 0.197. In addition, the composite z-score came out at 0.549 in assay [8]; 0.135 in assay [9]; 0.949 in assay [10]; 1.09 in assay [11]; 0.177 in assay [13]; 0.0295 in assay [14]. The composite z-score was found to be 0.622 in [15]; 0.0422 in [16]; 0.0898 in [17]; 0.266 in [18]; 0.854 in assay [19]; 1.3 in assay [20]. Besides, the z-score in [4] was -0.937 (inactive); in assay [12], -1.96.

On to `[N-]=[N+]=NCc1ccccc1[C@@H]1OC(c2ccc(OCCCO)cc2)=N[C@]1(Cc1ccccc1N=[N+]=[N-])C(=O)N1CCCCC1`, for which the composite z-score in [1] was 0.785; in [2], 0.561; in assay [3], 0.321; in assay [5] it was 0.548; in assay [6], 0.363; in assay [7], 0.435. Further, the composite z-score in assay [8] is 0.491; in assay [9], -0.221; in [10], 1.29; in assay [11], 1.41; in assay [13], 0.0538; in [14] it was 1.93. The composite z-score in assay [15] is 1.26; in [16], -0.248; in assay [17], -0.023; in [18], -0.538; in [19] it was 0.482; in [20] it was 0.671. Also, the figures for the z-score in [4] and in [12] were 0.327 (inactive) and -2.12, respectively.

Turning to `CCOC(=O)C1=C[C@@H](C(C)(C)C)N(S(=O)(=O)c2ccc(C)cc2)[C@H]1c1cccc(Cl)c1`, the composite z-score in assay [1] is 0.758; in [2], 0.821; in assay [3], 0.182; in assay [5], 0.907; in assay [6], 1.31; in assay [7] it was 0.427. Besides, the composite z-score in [8] was 1.36; in [9] it was 0.0675; in assay [10], -0.213; in assay [11], 0.941; in [13] it was 0.553; in [14] it was 1.09. The composite z-score was 0.321 in assay [15]; 0.137 in [16]; 0.186 in [17]; -0.136 in [18]; 0.715 in assay [19]; 1.27 in [20]. The z-score in assay [4] was -0.517 (inactive); in assay [12] it was -2.85.

For the origin of these results see PubChem BioAssay.
